# Test results from the supplement of paper PMC9262897, “Low-cost anti-mycobacterial drug discovery using engineered E. coli” (Nature Communications, 2022).
# Counter-ions that a name gives are not always drawn. ± gives the standard deviation of the averaged measurements.
# Assays:
# Assay in all cases: growth (OD600 after 10 h); higher = more growth (less inhibition)
# [1] = system: E. coli TESEC Alr+ wild-type control; conditions: compound 0.1 mM; raw OD600 reference: median of DMSO wells 0.241, cell-free background 0.041
# Method: (§1)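 TESEC Mtb Alr E. coli, or the Alr+ wild-type control, in 384-well plates with Prestwick library compounds at 0.1 mM and 1% DMSO, across arabinose induction levels of 1E3 to 1E7 nM. Growth is read as OD600 after 10 h at 37 °C in triplicate biological replicates.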
# [2] = system: E. coli TESEC Mtb Alr; conditions: compound 0.1 mM
# Method: as §1
# [3] = system: E. coli TESEC Mtb Asd; conditions: compound 0.1 mM
# Method: (§2)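 TESEC E. coli strains in which the native enzyme is deleted and replaced by arabinose-inducible Mtb Asd, DapB, CysH or TrpD, each grown in its selective medium. Strains were screened against the Prestwick library at 0.1 mM and 1% DMSO in 384-well format at low and high arabinose induction. Growth is read as OD600 after 10 h in triplicate.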
# [4] = system: E. coli TESEC Mtb DapB; conditions: compound 0.1 mM
# Method: as §2
# [5] = system: E. coli TESEC Alr+ wild-type control; conditions: compound 0.1 mM; raw OD600 reference: median of DMSO wells 0.49, cell-free background 0.052
# Method: (§3)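 TESEC Mtb Alr E. coli (ΔaraC ΔtolC ΔentC Δalr ΔdadX, arabinose-inducible Mtb Alr) or the Alr+ wild-type control strain, grown in defined M9-fructose medium without D-alanine in 96-well plates with Prestwick library compounds at 0.1 mM and 1% DMSO. Low Alr induction is 0.1 µM arabinose and high induction is 10 mM arabinose.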
# [6] = system: E. coli TESEC Mtb Alr; conditions: compound 0.1 mM; remark: listed apart in the source
# Method: as §3
# [7] = arabinose 1000 nM, raw OD600 reference: median of DMSO wells 0.294, cell-free background 0.041
# [8] = arabinose 10000 nM, raw OD600 reference: median of DMSO wells 0.264, cell-free background 0.041
# [9] = arabinose 100000 nM, raw OD600 reference: median of DMSO wells 0.201, cell-free background 0.041
# [10] = arabinose 1000000 nM, raw OD600 reference: median of DMSO wells 0.193, cell-free background 0.041
# [11] = arabinose 10000000 nM, raw OD600 reference: median of DMSO wells 0.146, cell-free background 0.041
# [12] = arabinose induction (level): High, raw OD600 reference: median of DMSO wells 0.331, cell-free background 0.041
# [13] = arabinose induction (level): Low, raw OD600 reference: median of DMSO wells 0.417, cell-free background 0.041
# [14] = arabinose induction (level): High, raw OD600 reference: median of DMSO wells […], cell-free background 0.041
# [15] = arabinose induction (level): Low, raw OD600 reference: median of DMSO wells 0.227, cell-free background 0.041
# [16] = arabinose 100 nM, raw OD600 reference: median of DMSO wells 0.413, cell-free background 0.052
# [17] = arabinose 10000000 nM, raw OD600 reference: median of DMSO wells […], cell-free background 0.052
SMILES,growth [1],"growth [2, 7]","growth [2, 8]","growth [2, 9]","growth [2, 10]","growth [2, 11]","growth [3, 12]","growth [3, 13]","growth [4, 14]","growth [4, 15]",growth [5],"growth [6, 16]","growth [6, 17]"
Cc1cc(O)c(C(=O)N[C@@H](C(=O)N[C@@H]2C(=O)N3C(C(=O)O)=C(CSc4nnnn4C)CS[C@H]23)c2ccc(O)cc2)cn1 [Cefpiramide],0.2668 ± 0.0012,0.3183 ± 0.00044,0.245 ± 0.0057,0.217 ± 0.015,0.208 ± 0.027,0.135 ± 0.0067,0.356 ± 0.063,0.375 ± 0.077,0.214 ± 0.007,0.239 ± 0.035,0.584 ± 0.046,0.419 ± 0.016,0.3403 ± 0.00045
C=C(NC(=O)C(=C)NC(=O)c1csc(C2=N[C@@H]3c4csc(n4)[C@H]4NC(=O)c5csc(n5)[C@H]([C@](C)(O)[C@@H](C)O)NC(=O)[C@H]5CSC(=N5)/C(=C/C)NC(=O)[C@H]([C@@H](C)O)NC(=O)c5csc(n5)[C@]3(CC2)NC(=O)[C@H](C)NC(=O)C(=C)NC(=O)[C@H](C)NC(=O)[C@H]([C@@H](C)CC)N[C@@H]2C=Cc3c([C@H](C)O)cc(nc3[C@H]2O)C(=O)O[C@@H]4C)n1)C(N)=O [Thiostrepton],0.297 ± 0.021,0.327 ± 0.004,0.298 ± 0.013,0.397 ± 0.0046,0.185 ± 0.0083,0.229 ± 0.02,0.295 ± 0.053,0.299 ± 0.091,0.164 ± 0.047,0.194 ± 0.058,0.603 ± 0.094,0.415 ± 0.019,0.316 ± 0.032
COc1ccc(C(=O)c2ccccc2)c(O)c1 [Oxybenzone],0.114 ± 0.003,0.148 ± 0.011,0.15 ± 0.004,0.151 ± 0.017,0.0914 ± 0.0039,0.0993 ± 0.0024,0.223 ± 0.023,0.334 ± 0.01,0.186 ± 0.015,0.257 ± 0.0051,0.27 ± 0.011,0.377 ± 0.022,0.146 ± 0.021
C/C(=C(\CCOP(=O)(O)O)SC(=O)c1ccccc1)N(C=O)Cc1cnc(C)nc1N [Benfotiamine],0.2481 ± 0.0011,0.317 ± 0.014,0.257 ± 0.0029,0.205 ± 0.019,0.186 ± 0.006,0.141 ± 0.0056,0.352 ± 0.068,0.41 ± 0.11,0.188 ± 0.0089,0.224 ± 0.032,0.502 ± 0.11,0.404 ± 0.0067,0.359 ± 0.0094
NCCC[C@H](N)CC(=O)N[C@H]1CNC(=O)[C@H]([C@H]2C[C@H](O)NC(N)=N2)NC(=O)/C(=C/NC(N)=O)NC(=O)[C@H](CO)NC(=O)[C@H](CO)NC1=O [Viomycin sulfate],0.178 ± 0.011,0.251 ± 0.012,0.1314 ± 0.0004,0.138 ± 0.0014,0.112 ± 0.0031,0.143 ± 0.0015,0.281 ± 0.032,0.268 ± 0.016,0.169 ± 0.0056,0.226 ± 0.031,0.193 ± 0.13,0.226 ± 0.14,0.0681 ± 0.0071
Nc1nc(=O)[nH]cc1F [Flucytosine],0.245 ± 0.0069,0.309 ± 0.022,0.243 ± 0.0058,0.187 ± 0.011,0.175 ± 0.008,0.14 ± 0.0027,0.456 ± 0.025,0.492 ± 0.026,0.21 ± 0.018,0.222 ± 0.016,0.57 ± 0.021,0.411 ± 0.015,0.333 ± 0.02
CCOC(=O)n1ccn(C)c1=S [Carbimazole],0.239 ± 0.0029,0.297 ± 0.0079,0.27 ± 0.012,0.192 ± 0.0037,0.212 ± 0.0081,0.145 ± 0.0022,0.346 ± 0.079,0.284 ± 0.037,0.216 ± 0.011,0.239 ± 0.025,0.607 ± 0.05,0.424 ± 0.011,0.407 ± 0.0073
COc1ccc(CCN(C)CCCC(C#N)(c2ccc(OC)c(OC)c2)C(C)C)cc1OC (stereo not drawn) [Verapamil hydrochloride],0.185 ± 0.0071,0.25 ± 0.0055,0.27 ± 0.0044,0.195 ± 0.0032,0.116 ± 0.0045,0.149 ± 0.0027,0.243 ± 0.048,0.346 ± 0.095,0.177 ± 0.017,0.248 ± 0.044,0.461 ± 0.022,0.409 ± 0.005,0.258 ± 0.014
CC1(C)S[C@@H]2[C@H](NC(=O)[C@H](NC(=O)N3CCNC3=O)c3ccccc3)C(=O)N2[C@H]1C(=O)O [Azlocillin sodium salt],0.238 ± 0.0043,0.312 ± 0.008,0.276 ± 0.0051,0.177 ± 0.0081,0.195 ± 0.013,0.152 ± 0.015,0.31 ± 0.035,0.442 ± 0.025,0.177 ± 0.015,0.222 ± 0.031,0.631 ± 0.06,0.403 ± 0.017,0.361 ± 0.013
CC(=O)Nc1ccc(O)cc1 [Acetaminophen],0.251 ± 0.0034,0.315 ± 0.0071,0.277 ± 0.0034,0.202 ± 0.0068,0.188 ± 0.0053,0.162 ± 0.0048,0.473 ± 0.034,0.455 ± 0.0071,0.215 ± 0.018,0.251 ± 0.027,0.559 ± 0.083,0.407 ± 0.015,0.335 ± 0.011
Cn1c(=O)c2c(ncn2CC(=O)O)n(C)c1=O [Acefylline],0.248 ± 0.0081,0.307 ± 0.01,0.253 ± 0.0048,0.21 ± 0.0073,0.191 ± 0.0048,0.138 ± 0.0046,0.297 ± 0.04,0.433 ± 0.014,0.196 ± 0.0038,0.207 ± 0.021,0.457 ± 0.013,0.408 ± 0.007,0.347 ± 0.01
NS(=O)(=O)c1cc2c(cc1Cl)N=CNS2(=O)=O [Chlorothiazide],0.254 ± 0.0047,0.29 ± 0.0056,0.268 ± 0.0056,0.212 ± 0.021,0.183 ± 0.0053,0.1414 ± 0.00081,0.433 ± 0.014,0.447 ± 0.045,0.193 ± 0.006,0.239 ± 0.024,0.494 ± 0.032,0.403 ± 0.014,0.354 ± 0.0098
COc1cc(C(=O)N2CCOCC2)cc(OC)c1OC [Trimetozine],0.253 ± 0.004,0.313 ± 0.014,0.2694 ± 0.0015,0.22 ± 0.0037,0.203 ± 0.023,0.14 ± 0.0052,0.288 ± 0.0085,0.441 ± 0.018,0.192 ± 0.02,0.229 ± 0.0089,0.616 ± 0.021,0.401 ± 0.0073,0.363 ± 0.0044
CC1(C)O[C@@H]2C[C@H]3[C@@H]4C[C@H](F)C5=CC(=O)CC[C@]5(C)[C@H]4[C@@H](O)C[C@]3(C)[C@]2(C(=O)CO)O1 [Flurandrenolide],0.223 ± 0.0092,0.289 ± 0.015,0.2518 ± 0.0025,0.174 ± 0.022,0.161 ± 0.01,0.131 ± 0.0031,0.282 ± 0.038,0.448 ± 0.035,0.216 ± 0.0087,0.239 ± 0.0036,0.417 ± 0.041,0.406 ± 0.01,0.338 ± 0.011
NC[C@H]1O[C@H](O[C@H]2[C@H](O)[C@@H](O[C@H]3O[C@H](CO)[C@@H](O)[C@H](N)[C@H]3O)[C@H](N)C[C@@H]2N)[C@H](N)C[C@@H]1O [Tobramycin],0.0408 ± 0.00049,0.0407 ± 0.00085,0.03917 ± 0.00021,0.0411 ± 0.00055,0.03913 ± 0.00031,0.04083 ± 5.8e-05,0.0498 ± 0.00085,0.0468 ± 0.0021,0.04757 ± 0.0004,0.0491 ± 0.0037,0.04933 ± 0.00049,0.0513 ± 0.0001,0.0502 ± 0.001
C#C[C@]1(OC(C)=O)CC[C@H]2[C@@H]3CCC4=CC(=NO)CC[C@@H]4[C@H]3CC[C@@]21CC (mixture of isomers) [Norgestimate],0.134 ± 0.0062,0.123 ± 0.0052,0.0585 ± 0.0036,0.136 ± 0.0049,0.0563 ± 0.0053,0.111 ± 0.0098,0.0829 ± 0.015,0.0714 ± 0.019,0.126 ± 0.0075,0.0826 ± 0.025,0.185 ± 0.0039,0.263 ± 0.013,0.0794 ± 0.012
